In all, about 53,000 compounds went through this assay and about 900 (1.7%) showed an effect of 50% or more. This excerpt belongs to a sample that is enriched for strong results.

The test system of the test is Mycobacterium tuberculosis. In words: Cornell - Phenotypic assay to identify agents that inhibit growth of Mycobacterium tuberculosis. It counts as functional. On the set-up: scale not given: direction of the effect not stated beside the values. Particulars: 10 mM as filed; unlikely as a test dose.
As for `CNc1c(NCc2ccco2)c(=O)c1=O`, the “Percent Effect” value is -73.54%.
Take `Cc1cccc(NC2CCN(C(=O)Nc3cc(C)on3)CC2)n1`: the “Percent Effect” value is -41.3%.
On to `CCC1c2cccn2CCN1C(=O)c1ccc2nonc2c1` (centres undefined), for which the “Percent Effect” value was 10.7%.
For the compound `COC(=O)c1ccoc1CN(C)CC(=O)NC1CC1`, the “Percent Effect” value amounted to 9.025%.
With `COCC(=O)N1CCCCC1c1nc(CN(C)C(C)=O)cc(N(C)C)n1` (centres undefined), the “Percent Effect” value is -40.24%.
In the case of `CCCC(O)CN1CC(C)(C)CN(C(=O)c2ccccc2)CC1=O` (centres undefined), the “Percent Effect” value was found to be 6.323%.
For `Cc1ccc(OCCC(=O)N2CCN(c3cnccn3)CC2)cc1C`, the “Percent Effect” value is recorded as 39.73%.
Consider `CC(C)c1nn(C)c(N(C)C)c1CNCC(O)c1ccccc1F` (centres undefined), for which the “Percent Effect” value is given as 40.49%.
The figure for `COc1ccc(-c2nnc(SC(C)C(=O)NC3CCCC3)[nH]2)c(OC)c1` (centres undefined) is -11.32%; for `COCc1ccc(CNc2cnn(C(C)(C)C)c(=O)c2Cl)cc1` it is 55.73%.
On to `Cc1n[nH]c(C)c1NC(=O)C1CCCN(C(=O)NCC(C)C)C1` (centres undefined), for which the “Percent Effect” value is listed as -0.6091%.
`O=C(c1cc(-c2ccn(CC3CC3)n2)n2ccccc12)N1CCOCC1`: the “Percent Effect” value came to 96.99%.
In the case of `Cc1cc(C(F)(F)F)nn1CCCNC(=O)C1CCCO1` (centres undefined), the “Percent Effect” value is reported as -51.46%.
`Cc1ncncc1C(=O)N1CCOC(C(=O)NC2CCCC2)C1` (centres undefined): the “Percent Effect” value is on record as -44.04%.
For the compound `CSCCC(NC(=O)c1ccco1)C(=O)N(C)Cc1ccsc1` (centres undefined), the “Percent Effect” value is listed as -9.579%.
For the compound `COCCn1ccc2c(NC(=O)c3n[nH]c4c3CCC4)cccc21`, the “Percent Effect” value was found to be 61.23%.
Turning to `Cc1nn(CC(=O)N2CCN(c3ccc(F)cc3)CC2)c(C)c1Cl`, the “Percent Effect” value amounted to -1.208%.
With `OC(COc1ccccc1Br)COC1CCOCC1` (centres undefined) the figure was 10.03%; with `COc1cccc(CN2CCCCCC2c2cccc(C)c2)c1O` (centres undefined), 84.28%; with `Cc1nc(CN2C(=O)COC3(CCN(CC4CC4)CC3)C2C)cs1.O=C(O)C(F)(F)F` (centres undefined), 6.692%.
For `CC(C)COC(=O)N1CC(=O)N(CCCc2ccccc2)CC(O)C1` (centres undefined), the “Percent Effect” value is on record as 6.947%.
The figure for `O=C(C1CC1)N1CCCC(C2=Nc3ccccc3S(=O)(=O)N2)C1` (centres undefined) is 29.99%.
With `Cc1ccccc1N1CCN(c2ccncn2)C(C)C1` (centres undefined) the figure was 16.47%; with `CCOc1cncc(N2CCCC2c2nnc3n2CCCCC3)n1` (centres undefined), 14.34%.
As to `COc1ccc(Cc2c(O)nc(SC)n(-c3ccccc3)c2=O)cc1`, the “Percent Effect” value is reported as -12.72%.
In the case of `Cc1ccc(S(=O)(=O)Nc2cccnc2O)cc1C`, the “Percent Effect” value is on record as -38.51%.
Regarding `N#Cc1ccc(N2CCC(OCCc3ccccc3)CC2)nc1`, the “Percent Effect” value was 51.1%.
In the case of `Cn1cc(CC2CCN(C(=O)NCCc3cccc(O)c3)C2)cn1` (centres undefined), the “Percent Effect” value is given as 9.063%.
In the case of `COc1ccc(-c2nc(CNCCn3cccn3)cs2)cc1`, the “Percent Effect” value is 49.39%.

Values taken from ChEMBL document CHEMBL3988442, “University of Dundee, Small-Polar-MMV Screening Library” (2021).
